# Legend:
# Assay type in all cases: functional
# [1] = biological target: Solute carrier family 2, facilitated glucose transporter member 1 (Homo sapiens) (UniProt P11166); test: ST_JUDE_LEISH: Cytotoxicity at 2uM final concentration against transgenic Leishmania Mexicana promastigotes LmGLUT1 that are glucose transport deficient and complemented with the human glucose transporter GLUT1. Activity is measured by DNA content using SYBR green in vitro
# [2] = biological target: Hexose transporter 1 (Plasmodium falciparum) (UniProt O97467); test: ST_JUDE_LEISH: Cytotoxicity at 2uM final concentration against transgenic Leishmania Mexicana promastigotes LmPfHT that are glucose transport deficient and complemented with the Plasmodium falciparum hexose transporter. Activity is measured by DNA content using SYBR green in vitro
# [3] = biological target: Glucose transporter (Leishmania mexicana) (UniProt O61059); test: ST_JUDE_LEISH: Cytotoxicity at 2uM final concentration against transgenic Leishmania Mexicana promastigotes LmGT2 that are glucose transport deficient and complemented with the L. Mexicana glucose transporter 2. Activity is measured by DNA content using SYBR green in vitro
# Chain of Solute carrier family 2, facilitated glucose transporter member 1 (Homo sapiens) (P11166 whole entry): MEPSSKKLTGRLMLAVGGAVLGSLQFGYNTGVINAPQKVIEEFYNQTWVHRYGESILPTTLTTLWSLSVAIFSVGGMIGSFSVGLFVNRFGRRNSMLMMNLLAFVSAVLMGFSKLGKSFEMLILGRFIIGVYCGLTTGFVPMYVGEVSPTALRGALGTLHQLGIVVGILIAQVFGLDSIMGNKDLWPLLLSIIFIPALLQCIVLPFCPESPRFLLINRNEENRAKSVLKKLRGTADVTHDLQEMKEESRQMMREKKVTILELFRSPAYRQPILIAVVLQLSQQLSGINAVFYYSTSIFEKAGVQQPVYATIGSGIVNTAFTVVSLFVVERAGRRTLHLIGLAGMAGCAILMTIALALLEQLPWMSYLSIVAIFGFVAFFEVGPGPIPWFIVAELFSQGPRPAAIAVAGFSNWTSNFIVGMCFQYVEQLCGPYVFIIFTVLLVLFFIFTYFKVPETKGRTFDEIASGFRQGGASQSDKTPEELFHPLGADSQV
SMILES,inhibition [1] [%],inhibition [2] [%],inhibition [3] [%]
CN1CCC(C(=O)Nc2ccc(-c3ccc(-c4nc5ccccc5[nH]4)cc3)cc2)CC1,2.95,1.48,0.83
Cc1cccc2nc(-c3cccc(-c4cccc(NC(=O)COc5ccccc5C(N)=O)c4)c3)[nH]c12,-0.32,3.3,2.14
CCc1nc2nc(C)cc(Nc3cc(C)cc(C)c3)n2n1,3.06,2.04,3.36
O=C(/C=C/c1ccc(Cl)c(Cl)c1)NC1CCC(CN2CCC(Cc3c[nH]c4ccccc34)CC2)CC1 (configuration not stated),2.9,3.43,3.79
Cc1cc(=O)c(C2CCC(c3ccc(Cl)cc3)CC2)c(C)[nH]1 (configuration not stated),2.3,2.51,2.37
NC(=O)c1cc2nc(Nc3ccc(F)cc3)nc(Nc3ccc(S(N)(=O)=O)cc3)c2[nH]1,1.3,0.26,0.35
CN(Cc1ccccc1)C1CCCN(c2cc(NC(=O)c3ccc(F)cc3)ccn2)C1 (configuration not stated),-0.91,-2.04,0.07
NC(=O)C1Cc2ccccc2CN1CC(=O)Nc1ccccc1Sc1ccccc1 (configuration not stated),2.73,2.07,2.18
O=C(Nc1ccc([N+](=O)[O-])cc1Br)c1cc2ccccc2nc1Cl,8.95,8.73,7.12
Cc1ccn2c(N(Cc3ccccc3)C(=O)c3ccc(Cl)c(Cl)c3)c(-c3ccccc3)nc2c1,4.28,3.03,0.79
COc1ccc2nccc([C@@H](O)CN3CCC(NCc4cc5cccc(OC)c5o4)CC3)c2c1,1.32,3.57,-0.75
COc1ccc2c(=NN=Cc3cccc(F)c3)cc(C)[nH]c2c1,-1.29,4.27,1.95
CCN(CC)CCNc1ccnc2[nH]c3ccc([N+](=O)[O-])cc3c12,3.68,3.92,3.99
CN1CCCC1CCNc1ncc2c(-c3ccc(NC(=O)Nc4cc(C(F)(F)F)ccc4F)cc3)nn(C)c2n1 (configuration not stated),3.33,1.92,3.95
Brc1ccc(Nc2nc(NCc3ccccc3)c3ccccc3n2)cc1,22.6,16.5,6.03
COc1ccc(C2N=C(N)N=C(N)N2OCc2ccccc2)cc1OC (configuration not stated),0.67,2.45,2.49
OC1CCCN(Cc2ccc(-c3ccc(-c4nc5cc(F)ccc5[nH]4)cc3)cc2)C1 (configuration not stated),9.06,8.43,6.49

SMILES,inhibition [1] [%],inhibition [2] [%],inhibition [3] [%]
COc1ccc(C2CC(c3ccccc3)=NN2C(=O)c2ccc(Br)o2)cc1 (configuration not stated),-0.17,0.43,0.09
CSc1cccc(Nc2nc3ccc(S(=O)(=O)NCC(C)C)cc3n2C(C)C(C)C)c1 (configuration not stated),2.75,4.12,2.98
Cc1cc(-c2cc3nc4c(c(O)n3n2)CCCC4)c(C)o1,4.05,8.94,6.14
CCN(CC)CCN(Cc1ccc(-c2ccc(C(F)(F)F)cc2)cc1)C(=O)Cn1c(CCc2cccc(F)c2F)nc(=O)c2ccccc21,1.51,0.95,1.67
COc1ccc(Nc2nccc(-c3ccc4c(-c5ccsc5)cnc(N)c4c3)n2)cc1,1.99,7.26,6.65
CS(=O)(=O)CCNCc1nc(-c2ccc3c(Nc4ccc(F)c(O)c4)ccnc3c2)cs1,0.96,0.78,0.48
Cc1cc(=NN=Cc2ccccc2Cl)c2cccc(C)c2[nH]1,3.87,2.32,-1.14
NC1CCCN(Cc2cccc(-c3ccc(-c4nc5cc(C(F)(F)F)ccc5[nH]4)cc3)c2)C1 (configuration not stated),2.3,0.39,2.55
Cc1noc(C)c1-c1ccc2c(Nc3cccc4c3-c3ccccc3C4=O)c(C(=O)NCc3ccccc3I)cnc2c1,3.15,2.33,6.11
CC(C)(C)OC(=O)[C@H](CC(N)=O)NC(=O)c1ccc(-c2ccc(-c3nc4cc(C(F)(F)F)ccc4[nH]3)s2)cc1,5.01,3.22,1.57
CC(=O)Oc1c(C2CCN(CCCCNC(=O)c3ccc(NC(=O)c4ccc(Cl)cc4)cc3)CC2)ccc2c1CCCC2,4.86,6.32,3.9
CC(C)(C)OC(=O)N[C@@H](Cc1ccccc1)C(=O)Nc1cccc(-c2cccc(NC(=O)[C@H](Cc3ccccc3)NC(=O)OC(C)(C)C)c2)c1,0.62,0.21,0.33
O=C(Nc1cc(Cl)cc(Cl)c1)c1cnn(-c2ccc(F)cc2)c1C1CCNCC1,-0.33,-0.39,1.72
Cc1cccc2nc(-c3ccc(-c4cccc(CN5CCC(C(N)=O)CC5)c4)cc3)[nH]c12,0.21,-0.52,-1.72
CC[C@H](C)CNC(=O)c1ccnc(-c2ccc(CNC3Cc4ccccc4C3)cc2)c1,0.15,0.08,-0.69
CC(C)C1=NC(=O)c2cc([N+](=O)[O-])ccc2CN1,1.78,1.79,2.11
CN(C)Cc1ccc(-c2cc3c(Nc4ccc(OCc5cccc(F)c5)c(Cl)c4)ncnc3s2)[nH]1,2.15,2.19,2.33
